The source of these data is PubChem BioAssay AID504454 (NMMLSC, 2011).

Hit rate of the full screen: of about 340,000 compounds, about 1,400 (0.41%) were called active. The list comes from a sample in which actives are over-represented; it also holds similar structures and randomly drawn compounds. A number with no mark means an inactive call.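 Rule for the calls: active = response above a set limit, near 3 SD of response in nonfluorescent compounds (cut at about 42% in these data); inactive = the rest.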

In the test the target is Beta-2 adrenergic receptor (Homo sapiens) (UniProt P07550). Kind of test: agonist-induced loss of surface beta2AR – cell-based, FAP fluorogen, flow cytometry, primary screen (AID 504454). To be noted: Am2.2-beta2AR cells, FAP receptor internalization, hits give high values, concentration not given here. (In general: Flow cytometry measures light scatter and fluorescence of single cells or particles in a stream.)
Sequence of Beta-2 adrenergic receptor (Homo sapiens) (P07550 whole entry, looked up): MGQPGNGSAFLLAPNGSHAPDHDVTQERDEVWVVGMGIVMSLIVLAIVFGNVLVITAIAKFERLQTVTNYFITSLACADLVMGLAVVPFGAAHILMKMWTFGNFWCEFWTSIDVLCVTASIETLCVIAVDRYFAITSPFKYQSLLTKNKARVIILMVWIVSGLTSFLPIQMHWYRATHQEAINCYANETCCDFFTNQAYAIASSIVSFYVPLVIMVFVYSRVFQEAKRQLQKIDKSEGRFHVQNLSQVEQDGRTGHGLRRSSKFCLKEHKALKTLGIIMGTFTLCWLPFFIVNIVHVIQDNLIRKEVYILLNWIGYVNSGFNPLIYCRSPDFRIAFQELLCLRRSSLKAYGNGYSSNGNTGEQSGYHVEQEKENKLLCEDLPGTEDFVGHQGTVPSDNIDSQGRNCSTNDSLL
In the case of `Cc1ccc2[nH]c(=O)c(CN(C)S(=O)(=O)c3cccc4nonc34)cc2c1`, the response was -5.68%.
The result for `COc1ccc(S(=O)(=O)N2CCCC(C(=O)NCCCn3ccnc3)C2)cc1OC` (centres undefined) reads 10.8%; that for `CCn1cc(/C=C(\NC(=O)c2ccc(C)cc2)C(=O)NCCN2CCOCC2)c2ccccc21`, 4.83%.
Take `CCOC(=O)C1CCN(CC(=O)Nc2ccc(OC)c(S(=O)(=O)N3CCCCC3)c2)CC1`: the response is 11.9%.
Regarding `Cc1ccc(C(=O)N/C(=C\c2ccco2)C(=O)N2CCSCC2)cc1C`, the response is -0.71%.
As to `O=C(O)CCCn1cc(NC(=O)COc2cccc(Cl)c2)cn1`, the response is 15.6%.
On to `COc1ccc(Cl)cc1N(CC(=O)N/N=C/c1ccc(OCC(N)=O)cc1)S(C)(=O)=O`, for which the response is -3.08%.
The result for `CC(C)(C)OC(=O)N1CCC(NC(=O)c2[nH]cnc2C(=O)N[C@@H](Cc2ccccc2)C(=O)OCc2ccccc2)CC1` reads 78.6% (active).
Turning to `CC(=O)Nc1ccc(N2C(=O)CC(Sc3nccc(C)n3)C2=O)cc1` (centres undefined), the response was 1.18%.
For `COCc1cc(C)nc2sc(C(=O)NC3CCCCC3)c(N)c12`, the response is -21.3%.
For `CN1CCN(C(CNS(=O)(=O)c2cccs2)c2cccnc2)CC1` (centres undefined), the response is -2.41%.
The result for `C#CCOCCOCCOCCNc1nc(N2CCN(C(=O)[C@H](CCCN=C(N)N)n3cc(C(N)[C@@H](C)CC)nn3)CC2)nc(N2CCN(C(=O)[C@H](CO)n3cc([C@@H](N)C(C)C)nn3)CC2)n1` (some centres undefined) reads -10.2%; that for `O=C(NCCCn1ccnc1)C1CCCN(S(=O)(=O)c2cc(Cl)ccc2Cl)C1` (centres undefined), 105% (active); that for `COc1cc(C(=O)NCc2ccncc2)cc(Br)c1OCc1ccccc1`, 7.17%.
Take `COc1ccc(-n2c(=O)[nH]c3cc(C(=O)NCCc4ccc(OC)c(OC)c4)ccc3c2=O)c(OC)c1`: the response was 2.93%.
As for `CCN(CC)c1ccc(C(=O)OCC(=O)c2ccco2)cc1`, the figure is 4.24%.
`COC(=O)c1ccc(OCC(=O)NC(C)(C)C)cc1`: the response is 6.76%.
The result for `O=C(/C=C/Sc1ncn[nH]1)c1ccc(Cl)cc1` reads 78.1% (active); that for `COc1ccc(CCNC(=O)C2CCCN(S(=O)(=O)c3ccc(OC)cc3)C2)cc1` (centres undefined), -1.09%; that for `CC1(C)C=Cc2c(ccc3c2OC[C@@H](c2ccc(O)cc2O)C3)O1`, 45% (active).
`COc1ccc(Cl)cc1NC(=O)CN1CCN(C(=O)N2CCOCC2)CC1`: the response is 1.88%.
Consider `COc1ccc(NC(=O)CN(C)C(=O)c2cccc(S(=O)(=O)N3CCN(c4ccccc4)CC3)c2)cc1`, for which the response is 6.13%.
`O=C(/C=C/c1ccco1)NC(=S)Nc1ccccc1Br`: the response is 12.9%.
With `Cc1ccc(NC(=O)CN(C)C(=O)Cn2nnc(-c3ccccc3)n2)cc1`, the response was -5.12%.
Turning to `CC(C)CC(=O)NC(=S)NNC(=O)c1cccc([N+](=O)[O-])c1`, the response was -4.1%.
As for `C#CCOCCOCCOCCNc1nc(N2CCN(C(=O)CCCCCCCCCCNC(=O)Cn3cc(CCCCCN)nn3)CC2)nc(N2CCN(C(=O)CCCCCCCCCCNC(=O)[C@H](CO)n3cc(CCCSC)nn3)CC2)n1`, the figure is 64.5% (active).
As for `C=CCOc1ccc(/C=C2/C(=O)ON=C2C)cc1OCC`, the figure is 4.94%.
On to `O=C(COc1cccnc1[N+](=O)[O-])Nc1ccc(Cl)cc1F`, for which the response was -3.75%.
Take `COC(=O)c1c(NC(=O)C2CC(C)=C(C)CC2C(=O)O)sc2c1CCCCC2` (centres undefined): the response is 4.27%.
In the case of `O=C(/C=C/c1ccco1)NC(=S)N1CCCCC1`, the response is 88.5% (active).
Regarding `CC(C)CCNC(=O)c1ccc2c(Cl)c3c(nc2c1)CCC3`, the response was -1.39%.
As to `C#CCOCCOCCOCCNc1nc(N2CCN(C(=O)Cn3cc(CCO)nn3)CC2)nc(N2CCN(C(=O)[C@H](CCCCN)n3cc(CCCC)nn3)CC2)n1`, the response is 0.16%.
The result for `Cc1cc(C)n(CCNS(=O)(=O)c2ccc(Cl)cc2)n1` reads -1.1%; that for `CSc1nc(-c2ccccc2)nc(C(Cl)Cl)n1`, 81.7% (active); that for `Cc1cc(C)cc(C(=O)N(CCc2ccccc2)C2=CC3CCC(C2)N3C)c1` (centres undefined), 11.3%.
Take `CCN(CC)Cc1csc2ccc(Br)cc12`: the response is 5.63%.
As for `COc1ccc(OC)c(CCNC(=O)CCn2ccc3cc(S(=O)(=O)N4CCCC4)ccc32)c1`, the response was 1.18%.
For the molecule `CSc1ccc(S(=O)(=O)N2CCC(C(=O)NCCc3ccccc3)CC2)cc1`, the response is 21.2%.
On to `COc1cc(/C=C2/C(=O)ON=C2C)ccc1OCc1cccc(F)c1`, for which the response was 105% (active).
On to `COc1ccc(CCNC(=O)CCc2ccccc2O)cc1OC`, for which the response was 0.69%.
Turning to `C/C(=N\N)c1c(-c2ccccc2)c2cc(Br)ccc2[nH]c1=O`, the response was -0.61%.
In the case of `CSc1ccc(S(=O)(=O)NCC(=O)OCC(=O)NC2(C#N)CCCCC2)cc1[N+](=O)[O-]`, the response is 5.12%.
As for `NC(=O)c1ccsc1NC(=O)COC(=O)Cc1n[nH]c(=O)c2ccccc12`, the response was -0.52%.
For the molecule `O=C(O)c1cc(S(=O)(=O)Nc2ccc3cn[nH]c3c2)ccc1Br`, the response was 7.91%.
As for `CCc1c(SCCC(=O)O)nc2ccccc2c1C`, the figure is -4.7%; as for `N#CC1(NC(=O)COc2ccc3oc4ccccc4c3c2)CCCCC1`, -4.35%; as for `COc1cccc(OC)c1C(=O)OCC(=O)/C(C#N)=C(\C)N`, 13.3%.
For `CCOC(=O)[C@H]1[C@H]2COc3ccc(OC)cc3[C@@H]2N2C(=O)c3ccc(F)cc3NC(=O)[C@@]12C`, the response was -0.05%.
In the case of `COc1cc2c(cc1OC)C(/C=C/c1ccco1)=NCC2`, the response is -9.05%.
Consider `COc1ccc(NC(=O)c2sc3nc(C)nc(N4CCN(c5ccccn5)CC4)c3c2C)c(OC)c1`, for which the response was 16.2%.
In the case of `COc1cccc2[nH]c(C(=O)NCCc3ccccc3)cc12`, the response was 1.88%.
`CSc1ccc(CCNC(=O)C2CCN(c3nnc(-n4cccc4)s3)CC2)cc1`: the response was 77.9% (active).
As for `Cc1ccc(SCC(=O)N2CCN(c3ccc(F)cc3)CC2)cc1`, the figure is -23.7%; as for `COc1cccc(Cn2cc(/C=N/NC(=O)c3cc(O)cc(O)c3)c3ccccc32)c1`, 3.63%; as for `O=C(/C=C/c1ccc(Cl)cc1Cl)c1cccnc1`, 6.98%.
As for `COc1ccc(CCNC(=O)C2CCN(c3nn4c(=O)cc(C)nc4s3)CC2)cc1OC`, the response was 2.26%.
Regarding `CC(Cc1cccs1)NC(=O)c1cccc(Cl)c1` (centres undefined), the response is 5.14%.
For the molecule `NC[C@H](Cc1ccccc1)NCCc1cc(C(F)(F)F)cc(C(F)(F)F)c1`, the response was 19%.
The result for `NC(N)=N/N=C/c1ccc(OCc2ccc(Cl)cc2Cl)cc1` reads 59.6% (active); that for `COc1ccc(CCOC2OC(CO)C(OC(=O)/C=C/c3ccc(O)c(OC)c3)C(O[C@H]3O[C@@H](C)[C@H](O)[C@@H](O)[C@H]3O)C2O)cc1O` (some centres undefined), 1.58%.
Consider `COc1cc(C2C3=C(CCCC3=O)OC3=C2C(=O)CCC3)ccc1OCC(=O)Nc1ccccc1`, for which the response is 3.2%.
On to `Cc1ccc(CNC(=O)CCC(=O)N2CC(C)Sc3ccccc32)cc1` (centres undefined), for which the response was -5.01%.
In the case of `CC1Cc2ccccc2N1C(=O)Cn1cnc2ccccc2c1=O` (centres undefined), the response is 6.28%.
As for `O=C(NCC1CC1)c1onc(CSc2ccccc2)c1C(=O)NCC1CC1`, the response was -4.02%.
Consider `O=S(=O)(Cc1cc(Sc2ccccc2)nc(-c2ccccc2)n1)c1ccccc1`, for which the response is 7.22%.
For `CC(=O)c1ccc(NC(=O)c2ccc3c(Cl)c4c(nc3c2)CCCC4)cc1`, the response is 60.5% (active).
For the molecule `Cc1cc(C)c(S(=O)(=O)n2cc(C(C)C(N)C(=O)O)c3ccccc32)c(C)c1` (centres undefined), the response is 3.12%.
Regarding `Cn1c(=S)sc2ccc3ccccc3c21`, the response was 59.5% (active).
Turning to `C#CCOCCOCCOCCNc1nc(N2CCN(C(=O)CCCCCCCCCCNC(=O)[C@H](CCCCN)n3cc(C)nn3)CC2)nc(N2CCN(C(=O)CCCCCCCCCCNC(=O)[C@H](CO)n3cc(CCCSC)nn3)CC2)n1`, the response is 77% (active).
The result for `COC(=O)C1(C)NC(c2ccc(F)cc2)C2C(=O)N(c3ccccc3)C(=O)C21` (centres undefined) reads 1.51%; that for `CCCCCc1ccc(-c2ccc(C(=O)O)cc2)nc1`, -1.17%.
On to `Cc1n[nH]c(=O)c2c1nnn2Cc1ccc(F)cc1`, for which the response was 2.64%.
As for `CCOc1ccccc1N1C(=O)CC(Sc2nccc(C)n2)C1=O` (centres undefined), the response was 47.5% (active).
Take `CCn1c(SCC(=O)NNC(=O)c2ccc(OC)cc2)nnc1C(C)C`: the response is 76.2% (active).
As for `CC(NC(=O)c1ccccc1)C(=O)Nc1ccccc1` (centres undefined), the response was -0.42%.
On to `CCCC(=O)Nc1nnc(CC(=O)OCC)s1`, for which the response is 8.2%.
In the case of `Cc1c(/C=N/N2C(=O)C3C4C=CC(C4)C3C2=O)c2ccccc2n1C` (centres undefined), the response is -4.99%.
For the molecule `Cc1ccc(OCC(=O)Nc2ccc(-c3nc4ncccc4o3)cc2)cc1`, the response was 117% (active).
For `CCN1CCN(C(=O)CSc2ccc(C)cc2)CC1`, the response was 11.4%.
Turning to `COC(=O)c1ccc(Sc2ccc(F)cc2)c(N)c1`, the response was -3.98%.
Turning to `CCN(CC(=O)Nc1ccccc1C(F)(F)F)C(=O)CSCc1c(C)noc1C`, the response was -3.25%.
For the molecule `CCCN(CCC)S(=O)(=O)c1ccc(C(=O)NNC(=O)c2cc(OC)c(OC)c(OC)c2)cc1`, the response was 4.58%.
`CCN(CC)C(=O)CSc1nnc(CNc2ccc(F)cc2)n1Cc1ccco1`: the response is -1.42%.
As for `O=S(=O)(Nc1ccc2cn[nH]c2c1)c1ccccc1`, the response is 4.15%.
Turning to `CCCCNc1c(-c2ccc(OC)c(Sc3ccc(OC)cc3)c2)nc2ccc(Cl)cn12`, the response was 23%.
As to `CCOC(=O)N/N=C/c1cn(Cc2ccccc2Cl)c2ccccc12`, the response was -0.12%.
As for `CSc1ccc(CNC(=O)c2ccc(NC(=O)C3=CSCCO3)cc2)cc1`, the response was 98.2% (active).
As to `Cc1ccc(Cl)cc1NC(=O)CN1CCN(S(=O)(=O)N2CCOCC2)CC1`, the response was 81.7% (active).
The result for `C#CCOc1ccc(/C=C2/C(=O)ON=C2C)cc1OCC` reads -1.93%.
